Bioassay records as filed in PubChem BioAssay.
NPC1 prom act: NPC1 promoter activation; Potency, µM (top dose mostly 9.22 µM), most hits filed as activators; 320,000 tested, 2.4% active; Huh7 NPC1 promoter luciferase reporter, 24 h; AID 485313; also: nearly all actives have a fitted effect of over 60% in size
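Huh7 cells stably carrying NPC1 promoter–luciferase, plated in Opti-MEM with 10% FBS for 2 h, were exposed to compound in DMSO for 24 h at 37 °C; luciferase reagent was added for 10 min and luminescence read.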
Rab9 prom act: Rab9 promoter activation. Huh7 Rab9 promoter-luciferase reporter, luminescence, 24 h. Potency, µM (series often up to 9.22 µM), hits mostly activators. 320,000 tested, 2.8% active. AID 485297; also: nearly all actives have a fitted effect of over 60% in size
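Rab9 promoter-driven luciferase in stably transfected Huh7 cells; 1500 cells/well rested 2 h, exposed to compound in DMSO for 24 h at 37 °C, 5% CO2. Luminescence read 10 min after adding luciferase reagent at ambient temperature.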
FLuc counter: firefly luciferase modulation, counter-screen for miR-21 project. 360,000 tested, 6.9% active. Potency, µM (doses to about 57.5 µM), most hits filed as inhibitors. AID 588342. P08659. purified FLuc, Km substrates, luminescence inhibition; also: nearly all actives have a fitted effect of over 55% in size
Target sequence (P08659 whole entry, looked up): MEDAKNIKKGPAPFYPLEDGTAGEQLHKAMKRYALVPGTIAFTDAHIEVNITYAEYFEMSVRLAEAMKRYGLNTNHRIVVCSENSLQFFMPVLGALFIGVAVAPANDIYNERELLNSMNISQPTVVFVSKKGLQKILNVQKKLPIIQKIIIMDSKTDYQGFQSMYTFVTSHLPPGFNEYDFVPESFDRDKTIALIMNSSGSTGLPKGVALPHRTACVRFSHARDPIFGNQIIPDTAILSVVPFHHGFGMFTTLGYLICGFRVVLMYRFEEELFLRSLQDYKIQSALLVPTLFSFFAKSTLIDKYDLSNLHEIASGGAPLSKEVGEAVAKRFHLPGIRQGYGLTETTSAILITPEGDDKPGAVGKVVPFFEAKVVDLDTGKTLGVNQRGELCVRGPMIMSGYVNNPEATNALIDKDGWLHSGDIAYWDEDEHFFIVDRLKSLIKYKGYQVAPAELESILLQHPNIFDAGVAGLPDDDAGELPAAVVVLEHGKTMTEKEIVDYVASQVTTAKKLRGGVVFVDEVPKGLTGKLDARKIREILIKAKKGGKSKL
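Purified P. pyralis luciferase (10nM final) with 10uM D-luciferin and 10uM ATP (Km levels) in 50mM Tris acetate pH 7.5, 10mM Mg acetate, 0.01% Tween-20, 0.05% BSA; qHTS 6-point titration, ~60 µM downward; luminescence read.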
KinaseGlo FLuc: counter-screen: inhibitors of Kinase-Glo firefly luciferase | 200,000 tested, 0.28% active | Q27757 | Kinase-Glo luciferase, ATP luminescence, 8 min | Potency, µM (series often up to 38.3 µM), usual class: inhibitors; also: nearly all actives have a fitted effect of over 60% in size
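Compound is pinned into ATP-containing buffer (10 uM ATP, imidazole pH 7.2, 7 mM MgCl2). Kinase-Glo luciferase reagent is then added. Light output is recorded following an 8-min room-temperature incubation.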
ELG1 genotoxic: induces genotoxicity in HEK293T cells with luciferase-tagged ELG1. HEK293T ELG1-luciferase reporter, luminescence, 16 h. Potency, µM (highest dose often 46 µM), actives largely listed as activators. 330,000 tested, 1.3% active. AID 504466; also: nearly all actives have a fitted effect of over 60% in size
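Step 1: seed 2,000 HEK293T ELG1-luciferase cells per well. Step 2: add compound or DMSO, incubate 16 hr at 37 °C. Step 3: ONE-Glo, 30 min at room temperature, read luminescence.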
SMN2 splice enh: enhancers of SMN2 splice variant expression. AID 1458. 210,000 tested, 2.8% active. Potency, µM (doses to about 46.1 µM), usual class: activators. HEK293 SMN2-luciferase splicing reporter, luminescence, 30-36 h; also: nearly all actives have a fitted effect of over 55% in size
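HEK293 cells carry an SMN2 minigene-luciferase reporter in which exon 7 inclusion puts luciferase in frame. Cells were seeded at 2000 cells/well, attached for 10-12 hours, then exposed to compounds for 30-36 hours at 37C before ONE-Glo luminescence.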
Each line names hits and unclear results; the compound was inactive in the other large screens. A selection: hits, their analogues and other compounds. The true share with any hit is near 7.5%. Calls follow the shape of the dose curve; as a rule, active = well fitted curve in the direction sought with a large enough effect; inconclusive = small, poorly fitted or top-dose-only effect, or another doubt; inactive = no such curve, though single readings can be large; an effect the other way counts as inactive or inconclusive.

CCC(C(=O)O)C1CCC(C)C(C(C)C(O)C(C)C(=O)C(CC)C2OC3(C=CC(O)[C@@]4(CC[C@](C)(C5CC[C@@](O)(CC)C(C)O5)O4)O3)C(C)CC2C)O1 (stereo partly specified)	none (no result: NPC1 prom act, Rab9 prom act, FLuc counter, ELG1 genotoxic)
CS(=O)(=O)O[C@H]1CN2CCC1CC2	none (no result: NPC1 prom act, Rab9 prom act, FLuc counter, ELG1 genotoxic)
COc1cc(/C=N/NC(=O)CN2CCCCC2)ccc1OCc1ccccc1	FLuc counter 12µM, ELG1 genotoxic inconclusive, SMN2 splice enh inconclusive
ClC(Cl)C(Cl)Cl	none (no result: NPC1 prom act, Rab9 prom act, FLuc counter, KinaseGlo FLuc, ELG1 genotoxic)
COc1ccc(-n2nc(C(=O)NCC(=O)N3CCC4(CC3)OCCO4)c3ccccc3c2=O)cc1OC	Rab9 prom act inconclusive, FLuc counter 3µM (no result: KinaseGlo FLuc, SMN2 splice enh)
O=C(/C=C/c1c[nH]c2ccccc12)c1c(O)n(CCc2ccccc2)c(=O)[nH]c1=O	FLuc counter 13.5µM (no result: KinaseGlo FLuc, SMN2 splice enh)
Nn1cnnc1	none (no result: NPC1 prom act, Rab9 prom act, FLuc counter, KinaseGlo FLuc, ELG1 genotoxic)
CN(C)C(=O)Oc1ccc2ccccc2c1Cl	FLuc counter inconclusive, ELG1 genotoxic inconclusive
O=C(Nc1ccc2nc(SCC(=O)N3CCOCC3)sc2c1)c1ccc(Cl)cc1	FLuc counter 10.7µM (no result: NPC1 prom act, Rab9 prom act, KinaseGlo FLuc, ELG1 genotoxic, SMN2 splice enh)
Cc1onc(-c2ccccc2)c1C(=O)NC1C(=O)N2C(C(=O)O)C(C)(C)S[C@@H]12 (stereo partly specified)	none (no result: NPC1 prom act, Rab9 prom act, FLuc counter, ELG1 genotoxic)
CCSCC[C@H](N)C(=O)O	none (no result: NPC1 prom act, Rab9 prom act, FLuc counter, ELG1 genotoxic)
Cc1cc(C)cc(N2C(=O)NC(=O)/C(=C/c3cccn3-c3ccc(Cl)cc3)C2=O)c1	none
Cc1nn(C(C)(C)C)c(C)c1/C=N/OC(=O)Nc1ccc(Cl)c(Cl)c1	FLuc counter 0.19µM (no result: KinaseGlo FLuc, SMN2 splice enh)
O=C(C1CC(c2ccc(Cl)c(Cl)c2)=NO1)N1CCC2(CC1)OCCO2 (stereo unspecified)	NPC1 prom act 2.2µM, Rab9 prom act 2µM, FLuc counter 15µM, ELG1 genotoxic 7.3µM, SMN2 splice enh 13µM
CN1CC=C(/C=C/c2ccc(-c3ccccc3)cc2)CC1	NPC1 prom act 3.16µM, Rab9 prom act inconclusive, FLuc counter 4.26µM, ELG1 genotoxic inconclusive (no result: KinaseGlo FLuc, SMN2 splice enh)
CNC(=O)Oc1ccc(-c2cn3cc(C)ccc3n2)cc1	NPC1 prom act 0.35µM, Rab9 prom act 0.32µM, FLuc counter 0.34µM, KinaseGlo FLuc inconclusive, ELG1 genotoxic inconclusive, SMN2 splice enh 1.8µM
ClC(Br)Br	none (no result: NPC1 prom act, Rab9 prom act, FLuc counter, KinaseGlo FLuc, ELG1 genotoxic)
CCN1C(=O)/C(=C/c2ccc3c(c2)CCN3CCCCl)C(=O)NC1=S	FLuc counter inconclusive, KinaseGlo FLuc inconclusive, ELG1 genotoxic inconclusive
O=C(Oc1ccccc1)c1cc2ccccc2o1	FLuc counter 9.53µM
O=C(Oc1ccc(Cl)c2ccccc12)N1CCCCC1	FLuc counter 16.9µM, ELG1 genotoxic inconclusive
O=C(Oc1ccc2ccc(OC(=O)N3CCCCCC3)cc2c1)N1CCCCCC1	FLuc counter 13.5µM, ELG1 genotoxic inconclusive
Cc1ccc(N)c(N)c1	FLuc counter 5.4µM, ELG1 genotoxic inconclusive, SMN2 splice enh 3.5µM (no result: KinaseGlo FLuc)
O=C(C1CC(c2ccc(F)cc2)=NO1)N1CCC2(CC1)OCCO2 (stereo unspecified)	Rab9 prom act inconclusive, FLuc counter 17µM, ELG1 genotoxic 21µM
C=C(C)C1Cc2c(ccc3c2OC2COc4cc(OC)c(OC)cc4C2C3=O)O1 (stereo unspecified)	none (no result: NPC1 prom act, Rab9 prom act, FLuc counter, ELG1 genotoxic)
Cc1ccccc1-n1c(O)c(/C=N/NC(=O)c2ccccc2O)c(=O)[nH]c1=S	FLuc counter 11µM (no result: KinaseGlo FLuc, SMN2 splice enh)
CCC(COC(=O)NC)NC(=O)Oc1cccc(C)c1 (stereo unspecified)	none
CC(C)(C)n1cccc1/C=C1\C(=O)NC(=O)N(c2ccccc2)C1=O	FLuc counter 23.9µM
O=C1NC(=O)N(c2ccccc2)C(=O)/C1=C/c1ccc2c(c1)Cc1ccccc1-2	FLuc counter 21.3µM
CNC(=O)Oc1cccc(-c2cn3cc(Cl)ccc3n2)c1	NPC1 prom act 3.2µM, Rab9 prom act 3.5µM, FLuc counter 2.7µM, KinaseGlo FLuc 10µM, ELG1 genotoxic inconclusive, SMN2 splice enh inconclusive
O=C1C=CC(=O)C(Cl)=C1	none (no result: NPC1 prom act, Rab9 prom act, FLuc counter, ELG1 genotoxic, SMN2 splice enh)
C=C(C)c1ccccc1	none (no result: KinaseGlo FLuc)
O=C(N/N=C/c1c(O)n(C2CC2)c(=S)[nH]c1=O)c1ccccc1O	NPC1 prom act inconclusive, Rab9 prom act inconclusive, FLuc counter 15µM, SMN2 splice enh inconclusive
CCCCCCCCCC[Si](C)(C)CCC(=O)NC(Cc1ccc(C)cc1)c1ccccc1 (stereo unspecified)	SMN2 splice enh inconclusive (no result: FLuc counter, ELG1 genotoxic)
CCN(CC)C(=O)Oc1ccc2ccccc2c1Cl	FLuc counter 16.9µM, SMN2 splice enh inconclusive
CCCOC(=O)c1ccc(OC(=O)c2ccco2)cc1	FLuc counter inconclusive
C=CCN1CCc2cccc3c2C1Cc1ccc(O)c(O)c1-3 (stereo unspecified)	none (no result: NPC1 prom act, Rab9 prom act, FLuc counter, ELG1 genotoxic)
CCOc1ccc(-c2nc3ccc(-c4nc5ccc(N6CCN(C)CC6)cc5[nH]4)cc3[nH]2)cc1	SMN2 splice enh 3.98µM (no result: NPC1 prom act, Rab9 prom act, FLuc counter, KinaseGlo FLuc, ELG1 genotoxic)
